Assay results reported in PubChem BioAssay AID1159580 (chemical genetic matrix, 2015).
Out of some 5,500 compounds screened, about 2,000 (36%) were called active. Inconclusive results (about 18%) are left out. No stated cut-off is given here; in the data, active means normalized growth mostly below about 0.91 (no sharp cut-off); inconclusive means no clear call, values can overlap the other calls; inactive means mostly above about 0.92. The list shows a part of the results.

Experiment: chemical genetic growth profiling, strain panel (AID 1159580);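 further: tested at 20 µM; growth read once vehicle control cultures reached saturation at 30 °C; 1 = growth at the plate median or of vehicle wells; lower values mean less growth of the strain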
Conditions: S. cerevisiae deletion strains, growth OD
[1] = locus YDR150W, strain NUM1, active compounds read low
[2] = locus YGR078C, strain PAC10, active compounds read low
[3] = locus YJR075W, strain HOC1, active compounds read low
[4] = locus YMR263W, strain SAP30, active compounds read low
[5] = locus YNL153C, strain GIM3, active compounds read low
[6] = locus YPL055C, strain LGE1, active compounds read low

Measured: normalized growth

CCC(=O)N1CCN(C(=O)c2ccccc2)CC1
inactive: locus YAL040C, strain CLN3, active compounds read low 1.04 | locus YCL061C, strain MRC1 (second series), active compounds read low 0.992 | [1] 1.01 | locus YDR363W, strain ESC2, active compounds read low 0.993 | locus YER002W, strain NOP16, active compounds read low 1 | [2] 0.989 | [3] 1.02 | [4] 0.994 | [5] 1.05 | locus YNL175C, strain NOP13, active compounds read low 1.02 | locus YNL197C, strain WHI3, active compounds read low 0.983 | locus YNL224C, strain SQS1, active compounds read low 0.994 | locus YOR083W, strain WHI5 (second series), active compounds read low 1.03 | [6] 1

CCC(=O)c1ccc(-c2ccccc2)cc1
active: locus YCL061C, strain MRC1, active compounds read low 0.904 | locus YEL061C, strain CIN8, active compounds read low 0.895 | locus YHR030C, strain SLT2, active compounds read low 0.502 | locus YJR043C, strain POL32, active compounds read low 0.912 | locus YLR039C, strain RIC1, active compounds read low 0.765 | locus YLR085C, strain ARP6, active compounds read low 0.631 | locus YLR262C, strain YPT6, active compounds read low 0.727 | [5] 0.924 | locus YNL298W, strain CLA4 (second series), active compounds read low 0.821 | locus YOL006C, strain TOP1, active compounds read low 0.568 | locus YPR135W, strain CTF4, active compounds read low 0.58
inactive: locus YAL013W, strain DEP1, active compounds read low 0.948 | locus YBR229C, strain ROT2, active compounds read low 0.93 | locus YDL101C, strain DUN1, active compounds read low 0.918 | locus YDL134C, strain PPH21, active compounds read low 0.963 | [1] 0.899 | [2] 0.935 | locus YGR229C, strain SMI1, active compounds read low 0.978 | locus YHR087W, strain rtc3, active compounds read low 0.939 | [3] 0.912 | locus YLR058C, strain SHM2 (second series), active compounds read low 0.953 | locus YML094W, strain GIM5, active compounds read low 0.934 | locus YMR219W, strain ESC1, active compounds read low 0.957 | [4] 0.905 | locus YNL322C, strain KRE1, active compounds read low 0.968 | locus YNR030W, strain Alg12, active compounds read low 0.936 | [6] 0.831 | locus YPL241C, strain CIN2, active compounds read low 0.863
